PubChem BioAssay AID624345 (National Center for Advancing Translational Sciences (NCATS), 2012)
Calls of active or inactive are those of the source.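 Rule for the calls: active = IC50 of 75 µM or lower for blocking USP2 cleavage of diubiquitin, judged on gels; inconclusive = IC50 above 75 µM but below 100 µM; inactive = IC50 of 100 µM or more.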

These compounds were tested against Ubiquitin carboxyl-terminal hydrolase 2 (Homo sapiens) (UniProt O75604) (assay: Inhibitors of USP1/UAF1: Hit Validation in USP2 Diubiquiting Gel Assay). Conditions: USP2 K63-diubiquitin cleavage, SDS-PAGE gel densitometry.
From the text: Deubiquitinating enzymes (DUBs) are a class of enzymes that can cleave isopeptide bond formed between the C-terminal carboxylate of ubiquitin and a lysine side-chain amino group on the target protein. Among them, ubiquitin specific proteases (USPs) constitute the largest DUB family. Human USPs are emerging as promising targets for pharmacological intervention because of their connection to a number of human diseases, including prostate, colon and breast cancer (1, 2), pediatric acute lymphoblastic leukemia (3), and familial cylindromatosis (4). The advantage of inhibiting USPs lies in the potential specificity of therapeutic intervention that can lead to better efficacy and reduce nonspecific side effects. In a collaboration between the University of Delaware and the NIH Chemical Genomics Center, a high-throughput screen assay was developed to screen for USP1/UAF1 inhibitors. This miniaturized assay has a fluorescent read-out and is used to screen the NIH Molecular Libraries Small Molecule Repository (MLSMR) in order to identify a small molecule that inhibits USP1. Follow-up assays have also been developed to further test the hits from the primary screen. This assay validates the hits identified from the primary screen using a USP2 diubiquiting gel assay. NIH Chemical Genomics Center [NCGC] NIH Molecular Libraries Probe Centers Network [MLPCN] MLPCN Grant: DA030552 Assay Submitter (PI): Zhihao Zhuang, University of Delaware 1. Priolo, C., et al. (2006) The isopeptidase USP2a protects human prostate cancer from apoptosis. Cancer Res 66, 8625-8632 2. Popov, N., et al. (2007) The ubiquitin-specific protease USP28 is required for MYC stability. Nat Cell Biol 9, 765-774 3. […]
The inhibition assay contains 20 nM USP2, 2 microM K63 linked diubiquitin, and inhibitors at varied concentrations (0.08 microM - 114 microM). […] The intensity of the individual diubiquitin and monoubiquitin band was quantified using Quantity One 4.3.1 (Biorad, Hercules, CA). The percentage of the conversion was determined and used to calculate the reaction rate. […]

Ubiquitin carboxyl-terminal hydrolase 2 (Homo sapiens), sequence (O75604 whole entry, looked up): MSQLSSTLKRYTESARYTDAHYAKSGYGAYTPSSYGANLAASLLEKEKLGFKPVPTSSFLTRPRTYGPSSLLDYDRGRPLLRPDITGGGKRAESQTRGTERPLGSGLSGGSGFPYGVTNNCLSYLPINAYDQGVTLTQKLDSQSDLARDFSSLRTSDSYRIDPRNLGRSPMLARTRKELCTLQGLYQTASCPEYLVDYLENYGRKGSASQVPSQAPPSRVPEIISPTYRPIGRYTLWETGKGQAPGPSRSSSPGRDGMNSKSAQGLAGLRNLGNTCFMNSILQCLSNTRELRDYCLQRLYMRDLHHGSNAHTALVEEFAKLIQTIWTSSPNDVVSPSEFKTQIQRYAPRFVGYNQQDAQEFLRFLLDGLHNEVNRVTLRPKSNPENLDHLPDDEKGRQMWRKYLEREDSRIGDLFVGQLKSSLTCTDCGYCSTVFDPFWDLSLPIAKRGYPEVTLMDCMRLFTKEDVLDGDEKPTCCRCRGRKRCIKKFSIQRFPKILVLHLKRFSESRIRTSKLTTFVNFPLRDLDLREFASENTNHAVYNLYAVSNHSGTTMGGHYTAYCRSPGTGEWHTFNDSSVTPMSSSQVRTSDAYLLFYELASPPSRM

outcome, inactive:
FC(F)(F)c1ccccc1-c1nc(NCc2cccs2)c2ccccc2n1, Cc1cccc(CNc2ccnc(-c3ccccc3C(F)(F)F)n2)c1, Cc1ccccc1-c1nc(NCc2cccs2)c2ccccc2n1
